TDP1 cell noCPT = qHTS for Inhibitors of human tyrosyl-DNA phosphodiesterase 1 (TDP1): qHTS in cells in absence of CPT. DT40 Tdp1-/- hTDP1 cells, no CPT, ATP luminescence, 48 h. hit rate 15% among 420,000. Potency, µM (series often up to 46.2 µM), for the others: at the top dose activity change, negative = growth inhibition, most hits filed as inhibitors; also: potency is read from the fitted curve at half-maximal effect; nearly all actives have a fitted effect of over 55% in size
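Stably hTDP1-transfected Tdp1-null chicken DT40 cells were treated with library compounds minus camptothecin and grown for at least 48 hr at 37 °C, after which cellular ATP was quantified by luminescence.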
DT40 TDP1 CPT = growth inhibition of DT40 Tdp1-/-;hTDP1 cells with camptothecin (screen for TDP1 inhibitors); chicken DT40 Tdp1-/-;hTDP1 cells + 20 nM CPT, ATP luminescence, 48 h; Potency, µM (top dose mostly 46.2 µM), for the others: top-dose activity change, negative = growth inhibition, most hits filed as inhibitors; hit rate 12% among 420,000; also: potency is read from the fitted curve at half-maximal effect; nearly all actives have a fitted effect of over 55% in size
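Chicken DT40 Tdp1-/- cells stably complemented with human TDP1 were seeded at 400 cells/well in medium containing 20 nM camptothecin, exposed to pin-transferred compounds, and grown at 37 °C for at least 48 hr. Viability was read as ATP luminescence.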
IL1B secr inh = blocks inflammasome-driven IL-1 beta release | THP-1 LPS/ATP IL-1B secretion, AlphaLISA, 16 h; stronger effect = lower value | hit rate 4.7% among 360,000 | activity change, % at 57.5 µM; in the data active = activity change below about -50%; inconclusive = mostly about -30% to -49%
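THP-1 cells pretreated 1 hr with compounds (up to 57.5 uM final), then stimulated with LPS (250 ng/mL final) plus ATP (1.25 mM final); secreted IL-1B measured by AlphaLISA after 16 hr, decreased signal indicating inhibition.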
ELG1 repair inh = blocks ELG1-dependent DNA repair in HEK293T cells | HEK293T ELG1-luciferase reporter, luminescence, 16 h; DNA damage induced by 5-fluorouridine | hit rate 2.3% among 330,000 | Potency, µM (top dose mostly 46.1 µM), inactives show at the top dose activity change, negative = inhibition, usual class: inhibitors; also: potency is read from the fitted curve at half-maximal effect; nearly all actives have a fitted effect of over 55% in size
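In this reporter screen, reduction of luminescence relative to DMSO vehicle indicated activity. Compounds and 5-fluorouridine were added together to 2,000 cells per well, incubated for 16 hr at 37 °C, then developed with ONE-Glo.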
HT1080 IDH1KD tx = toxicity to HT-1080 IDH1 knockdown cells (counter line) | HT-1080 IDH1 knockdown viability, ATP luminescence, 48 h | AID 686971 | hit rate 2% among 360,000 | Potency, µM (highest dose often 46.1 µM), for inactives: at the top dose activity, negative = toxicity, hits mostly cytotoxic;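 also: potency is read from the fitted curve at half-maximal effect; 0% = DMSO wells and -100% = cell-free medium wells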
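HT-1080-IDH1KD cells (IDH1 knocked down), 750/well in RPMI with 5% FBS, treated with compound 48 h at 37 degrees C. Viability by CellTiter-Glo luminescence, normalised to DMSO and no-cell wells; concentration-response curves classed.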
HT1080-NT tox = kills 2HG-producing HT-1080-NT fibrosarcoma cells; AID 686970; HT-1080-NT fibrosarcoma viability, CellTiter-Glo ATP luminescence, 48 h; Potency, µM (highest dose often 46.1 µM), for inactives: at the top dose activity, negative = less viability, usual class: cytotoxic; hit rate 1.6% among 360,000;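 also: NT is the 2HG producing partner of a matched IDH1 knockdown line; potency is read from the fitted curve at half-maximal effect; 0% = DMSO-treated cells and -100% = media-only wells without cells; nearly all actives have a fitted effect of over 55% in size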
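HT-1080-NT; 750 cells/well; 5% FBS RPMI; 48 h compound, 37 degrees C; CellTiter-Glo luminescence; curve fitting and curve-class assignment.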
* hit, by the source's call; ? = inconclusive; . = no result shown; [ ] = another dose, or the depositor's remark. This is a sample that favours compounds with a hit; in the whole collection about 19% have one here. Unless noted, calls follow the shape of the dose curve; as a rule, active = well fitted curve in the direction sought with a large enough effect; inconclusive = small, poorly fitted or top-dose-only effect, or another doubt; inactive = no such curve, though single readings can be large; an effect the other way counts as inactive or inconclusive. Unless noted, % is scaled to controls: 0 for no effect and ±100 for the full control effect.

SMILES	TDP1 cell noCPT	DT40 TDP1 CPT	IL1B secr inh	ELG1 repair inh	HT1080 IDH1KD tx	HT1080-NT tox
CCCC(=O)N1CCCC(c2cc(C(=O)NCc3cccnc3)no2)C1 (stereo unspecified)	-12%	-1%	6	.	27%	8%
CCOC(=O)c1c(C)[nH]c(C)c1S(=O)(=O)N1CCCC(C(=O)N2CCN(c3cccc(C)c3C)CC2)C1 (stereo unspecified)	?	15µM*	.	.	.	.
CCN1CCN(CCCNC(=O)c2ccc3c(c2)N(Cc2ccc(C)cc2)CCS3)CC1	?	?	-1	-1%	?	?
O=S(=O)(c1cnc(Cl)c(Cl)c1)N1CCc2ccccc21	16µM*	?	-65*	9%	-18%	?
COc1ccccc1OCCCCN1CCN(c2ccccc2OC)CC1	?	?	-6	-18%	-11%	-15%
Cc1ccc(-n2cc(CNCCc3cscn3)c(-c3ccc(F)cc3)n2)cc1	23µM*	?	-94*	7%	21µM*	21µM*
CNc1c(Br)cc(C(O)C2=CCc3ccccc32)cc1Br (stereo unspecified)	4.5µM*	8.9µM*	.	.	.	.
COc1ccc(S(=O)(=O)N2CCC(Cc3ccccc3)CC2)cc1NC(C)=O	5%	-8%	1	20%	1%	-2%
CCOC(=O)c1sc2ncnc(N3CCN(C)CC3)c2c1C	?	?	?	19%	-4%	-2%
Cc1ccc(NC(=S)NCCN(C2CCCCC2)C2CCCC2)cc1C	?	21µM*	-67*	?	?	?
CC(NC(=O)c1ccccc1NC(=O)CN1CCc2ccccc2C1)c1ccccc1 (stereo unspecified)	?	-17%	47	13µM*	-29%	-15%
O=C(Oc1ccc(Cl)c2cccnc12)c1ccco1	?	?	64	?	?	?
CCOC(=O)C1(Cc2ccccc2)CCN(Cc2cccc(OC)c2O)CC1	?	?	-50*	?	-11%	-3%
CCOC(=O)N1CCC(N2C(=O)c3ccccc3C2Nc2cc(OC)c(OC)c(OC)c2)CC1 (stereo unspecified)	?	?	-19	?	-6%	16%
CC(=O)NC(c1cccc(F)c1)c1nc(-c2cccc(C(C)C)c2)cs1 (stereo unspecified)	21µM*	26µM*	-19	.	-20%	-23%
COc1ccccc1N=C(C)C1=C(O)CC(c2ccccc2)CC1=O (stereo unspecified)	0.82µM*	0.52µM*	32	-9%	?	?
CNc1snc(C)c1C(=O)OCC(=O)N(C)c1ccccc1	?	-24%	43	0%	1%	12%
CCC(C)Sc1ccc([C@H]2N[C@@](Cc3ccccc3)(C(=O)OC)[C@H]3C(=O)N(CC)C(=O)[C@@H]23)cc1 (stereo partly specified)	21µM*	?	-24	?	-11%	-15%
Cc1cc(=O)oc2c(C)c(OCC(=O)N3CCN(c4cccc(Cl)c4)CC3)ccc12	23µM*	21µM*	-23	?	2%	-17%
O=C(Cc1cccs1)N1CCN(c2cccc(Cl)c2)CC1	-25%	-19%	-6	?	7%	14%
Oc1ccc(/C=N/Nc2nc(-c3cccnc3)nc3ccccc23)c(O)c1	4.1µM*	23µM*	-13	16µM*	?	?
Cc1ccc([C@H]2C[C@@H](O)[C@H](n3cc(C4CC4)nn3)CN2Cc2cccs2)cc1	?	?	6	.	6%	15%
O=C(Nc1ccncc1)c1cc2ccccc2cc1O	12µM*	?	-88*	?	?	?
O=C(Nc1ccc2c(c1)OCO2)Nc1ccc(F)cc1F	2.3µM*	3.7µM*	0	?	0%	-5%
COC(=O)c1ccc(Oc2nc3c(c(=O)n(C)c(=O)n3C)n2Cc2ccc(Cl)c(Cl)c2)cc1	-5%	4%	.	.	.	.
SMILES	TDP1 cell noCPT	DT40 TDP1 CPT	IL1B secr inh	ELG1 repair inh	HT1080 IDH1KD tx	HT1080-NT tox
CCC(C(=O)Nc1cc(OC)ccc1OC)n1nc(-c2ccccc2)c2c(c1=O)CCCC2 (stereo unspecified)	18µM*	16µM*	.	.	.	.
Cc1ccc(C23CC4CC(CC(CN)(C4)C2)C3)cc1	10µM*	6.5µM*	-95*	?	?	18µM*
COc1ccc(-c2c(NC(=O)c3ccco3)oc3c(C)cccc3c2=O)cc1	-11%	-24%	4	?	0%	-8%
COCCNc1nc(Oc2ccc(C(N)=O)cc2)c2sccc2n1	?	?	-20	.	-4%	-25%
C(=N\N=C\c1ccncc1)/c1ccncc1	-25%	-21%	3	6%	-12%	0%
CC(=O)NC12CC3CC(C1)CC(C(=O)Nc1nc4ccc(F)cc4s1)(C3)C2	26µM*	?	?	-20%	?	-18%
Cc1cnc(C(=O)NC2CCSc3ccccc32)cn1 (stereo unspecified)	20%	-3%	48	8%	-13%	-9%
CC(=O)Nc1ccc(Nc2nc3ccccc3n3cnnc23)cc1	-6%	-8%	-2	16%	6%	8%
C=CCn1c(SCC(=O)N2CCc3ccccc3C2)nc2sc(C)cc2c1=O	26µM*	?	?	?	-28%	-23%
Clc1cccc(OCCOCCN2CCNCC2)c1Cl	23µM*	-18%	-22	.	-26%	-19%
